MsrA act: activators of bovine methionine sulfoxide reductase A; purified bovine MsrA, absorbance read-out; activation, % at 10.6 µM; 360,000 compounds, 0.3% hits; AID 602163; in the data active means activation above about 7.5%;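 further: 0% = vehicle and 100% = reference activator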
MsrA inhibitor: inhibits bovine methionine sulfoxide reductase A. purified bovine MsrA, absorbance read-out. inhibition, % at 15.5 µM. 360,000 compounds, 0.75% hits;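 further: 0% = vehicle wells with enzyme and 100% = reference inhibitor wells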
PKA-R1A activ: PKA-R1A complex activation | PKA-R1A dissociation, Cy5-IP20 fluorescence polarization; scaled: DMSO 0%, 113 µM cGMP 100% | P00514+P68181 | AID 504707 | 340,000 compounds, 0.083% hits | activation, % at 11.4 µM;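 active means percent activation above the mean of all tested compounds plus 3 SD, cut at about 19% in these data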;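 further: higher means more PKAc released from R1A so a rise in polarization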
PKA-R2B act: PKA-R2B complex activation. P22694+P31323. PKA-R2B holoenzyme dissociation, Cy5-IP20 fluorescence polarization; R2B truncated from residue 108, S112A mutant; 0% DMSO only, 100% 113 µM cGMP. activation, % at 11.4 µM. 340,000 compounds, 0.079% hits;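 active means activation above a cutoff set at the mean over all compounds plus 3 SD, cut at about 18% in these data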;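 further: higher means more holoenzyme dissociation and a rise in polarization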
Target sequence (P31323 whole entry, looked up, other chains not shown, the tested form may be a part): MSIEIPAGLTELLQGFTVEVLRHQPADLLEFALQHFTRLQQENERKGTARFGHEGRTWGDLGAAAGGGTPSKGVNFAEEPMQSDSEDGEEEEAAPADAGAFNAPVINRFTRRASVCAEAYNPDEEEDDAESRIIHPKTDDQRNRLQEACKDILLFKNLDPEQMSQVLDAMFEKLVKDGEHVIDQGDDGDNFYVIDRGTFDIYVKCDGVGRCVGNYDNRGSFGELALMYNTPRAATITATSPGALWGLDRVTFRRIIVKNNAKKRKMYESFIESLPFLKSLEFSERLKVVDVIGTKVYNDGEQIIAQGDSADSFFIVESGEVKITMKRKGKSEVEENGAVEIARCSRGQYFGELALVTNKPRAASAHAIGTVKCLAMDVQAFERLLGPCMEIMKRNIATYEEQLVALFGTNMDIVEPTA
Mot1-301 SUMO: inhibitors of SUMOylation pathway: yeast Mot1-301 growth rescue; growth rescue, % at 18.8 µM; 320,000 compounds, 1% hits; AID 2716; S. cerevisiae Mot1-301 growth rescue, ATP luminescence, 38.5C; percent above DMSO median, 100 means doubled;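 active means every valid replicate shows activation above 250% relative to neutral control wells; inactive means the rest, any valid replicate at or below 250%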;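 further: OY570 slx delta 5 strain wells were the positive control but not used for scaling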
MsrA conf: bovine MsrA inhibition, confirmed. shares compounds with MsrA inhibitor. purified bovine MsrA, absorbance read-out. inhibition, % at 15.5 µM. 2,300 compounds, 41% hits;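 further: coupled to thioredoxin reductase with NADPH and selenocystamine and DMSO as substrate; 0% = vehicle only and 100% = full effect of reference inhibitor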
Active calls of the source: *; / = no result given. The list is not random: actives were taken first. Their share in the collection is about 2%. Unless noted, no stated cut-off is given here; in the data, active means inhibition above about 4.5%; inactive means the rest.

SMILES | MsrA act | MsrA inhibitor | PKA-R1A activ | PKA-R2B act | Mot1-301 SUMO | MsrA conf
O=C(/C=C/c1ccccc1)NNC1=NS(=O)(=O)c2ccccc21 | -5 | 4.8* | -14 | -5 | -9 | 5.5*
Cc1ccc(NC(=O)C(=O)NCCCN2CCCC2=O)c(C)c1 | -2 | -1 | -2 | -14 | 39 | /
COc1cccc(/C=N/NC(=O)c2ccc3nc[nH]c3c2)c1O | -2 | 2 | -3 | -2 | 53 | /
CCCS(=O)(=O)N1CCC(C(=O)N2CCC(Cc3ccccc3)CC2)CC1 | 2 | 0 | -9 | 7 | 698 | /
COc1ccc(OCC2CN(C3CCCC3)S(=O)(=O)CCO2)cc1 (stereo not given) | / | -1 | / | / | / | /
COCCNC(=S)N/N=C(\C)c1cc2ccccc2o1 | -2 | 8.2* | 0 | -4 | -8 | 5.2*
CCc1cc(C(=O)Cc2ccc(F)cc2)c(O)cc1O | -4 | 3 | 3 | -9 | 4 | /
CCOC(=O)/C(=C\Nc1cccc(OCc2ccccc2)c1)NC(=O)c1ccccc1 | / | 0 | / | / | / | /
CCOC(=O)/C(C#N)=C1/C=CN(Cc2ccccc2)C=N1 | -5 | 7.4* | 6 | 0 | -12 | 5.7*
COc1cc2c(cc1OC)C(=S)NC1(CCCC1)C2 | -17 | 6.1* | -9 | 4 | -20 | 2
N=c1occ(C(=O)c2cc(F)ccc2O)cc1C(=O)NC1CCCCC1 | -2 | 4.9* | -7 | -7 | -2 | 0
Cc1ccc(CN2CCC=CS2(=O)=O)cc1 | / | -1 | / | / | / | /
CC1=CC(=C(C#N)C#N)C=C(C)N1CCN1CCNCC1 | -6 | 6.5* | 5 | 0 | -22 | 7.9*
CCOc1c(Cl)cc(CNc2ccc(S(N)(=O)=O)cc2)cc1OC | -8 | -2 | -12 | -5 | / | /
CC1(C)Oc2ccc3ccc(=O)oc3c2/C(=C/Nc2ccccn2)C1=O | -3 | 0 | -5 | -5 | -10 | /
N=c1c2c(ncn1CCCO)Oc1c(ccc3ccccc13)C2c1ccccc1 (stereo not given) | -3 | 0 | -10 | -11 | 0 | /
C[C@@H]1CN([C@@H](C)CO)C(=O)CCCn2cc(nn2)CO[C@H]1CN(C)S(C)(=O)=O | / | -1 | / | / | / | /
O=C(/C=C/c1cccs1)c1ccc(N2CCOCC2)cc1 | -4 | 6.1* | -6 | 7 | -28 | 2
NC(=S)N/N=C/c1ccc(-c2cccc([N+](=O)[O-])c2)o1 | -3 | 5.1* | 1 | -6 | 222 | 7.6*
COC(=O)N1[C@H](C)C=C[C@]1(Cc1ccccc1)C(=O)NCCCNc1ncc(C(F)(F)F)cc1Cl | -1 | 37* | -4 | -6 | -23 | 37*
CCCCCCCCN1C(=O)[C@@H](CC(=O)NCc2cccc3ccccc23)C[C@@]2(C(=O)OC)C1=C[C@H](C1CCCC1)O[C@@H]2C | / | 0 | / | / | / | /
CCn1cc(C(=O)N2CCN(c3ccc(OC)cc3)CC2)c2cc(OC)c(OC)cc2c1=O | -4 | 1 | -3 | -3 | 3 | /
CCN1CCN(Cc2nnc(-c3ccccc3)o2)CC1 | -2 | 1 | 1 | -5 | -12 | /
CSc1n[nH]c(-c2cccs2)n1 | / | -1 | / | / | / | /
C[C@H](O)[C@@H]1CN2CCc3c([nH]c4ccccc34)[C@@H]2C[C@@H]1N(C)C(=O)OCc1ccccc1 | -5 | 3 | / | / | / | /
SMILES | MsrA act | MsrA inhibitor | PKA-R1A activ | PKA-R2B act | Mot1-301 SUMO | MsrA conf
Cn1c(=O)c2c(nc(N/N=C/c3ccco3)n2C)n(C)c1=O | 1 | 6.2* | 2 | 1 | 25 | 6.8*
COC(=O)[C@]12C[C@H](CC(=O)NCC34CC5CC(CC(C5)C3)C4)C(=O)N(CCC3=CCCCC3)C1=C[C@H](COCc1ccccc1)O[C@@H]2C | / | 0 | / | / | / | /
CCCCOc1ccc(C(=O)N/C(=C/C=C/c2ccccc2)C(=O)O)cc1 | -2 | 6.8* | 7 | -11 | 2 | 3
COc1ccc(S(=O)(=O)NCC(c2cccnc2)N2CCN(Cc3ccccc3)CC2)cc1C (stereo not given) | -2 | 0 | 5 | 14 | 1 | /
O=C(O)c1cc(O)c2c(c1)C(=O)c1cccc(O)c1C2=O | 2 | 4.7* | -17 | 5 | -15 | 17*
O=Cc1cn(-c2ccccc2)nc1-c1ccc2c(c1)OCCO2 | -2 | 17* | -14 | 0 | 14 | 12*
O=C(N[C@H](C(=O)N1CCC[C@H]1C(=O)NCc1ccccc1)c1ccccc1)c1ccc(Cl)c(Cl)c1 | / | 0 | / | / | / | /
Cn1cc(C(=O)N/N=C/c2cccs2)c2ccccc21 | -5 | 5.2* | -12 | 1 | -1 | 5.2*
COCc1cc(C)nc(OCC(=O)N/N=C/c2ccc(C)o2)c1C#N | -5 | 6.7* | -6 | 1 | -3 | 2
Cn1c2c(c(=O)n(C)c1=O)C(C(F)(F)F)(C(F)(F)F)N=C(C1CCCCC1)N2 | 1 | 15* | 4 | -2 | -2 | 12*
NS(=O)(=O)c1cc(C(=O)OCC(=O)Nc2ccccc2[N+](=O)[O-])ccc1Cl | -5 | 12* | -6 | 2 | -5 | 6.0*
O=C(CCC(=O)Nc1ccc(F)cc1)N/N=C/c1ccccc1O | -3 | 0 | 0 | -2 | -11 | /
Cn1c(/C=N/NC(=O)c2ccccc2Br)nc2ccccc21 | -2 | 5.3* | 6 | -3 | 2 | 3
N#Cc1cc(C#N)c(N2CCN(c3ccccn3)CC2)nc1N | -2 | 4.7* | -5 | -3 | -16 | 3
CCCCCCCCN1C(=O)[C@@H](CC(=O)N2CCN(C(=O)C3CC3)CC2)C[C@@]2(C(=O)OC)C1=C[C@H](C1CCCC1)O[C@@H]2C | / | -1 | / | / | / | /
CCOC(=O)/C(C#N)=C1/C=CN(c2ccc(C)cc2)C=N1 | -6 | 6.6* | -3 | -9 | -4 | 5.2*
CN(C)/C=C1\N=C(c2cccs2)OC1=O | -8 | 7.7* | -7 | 0 | -22 | 5.5*
CCCCN1CCN=C1Nc1ccccc1 | -2 | 0 | -6 | -10 | -19 | /
COc1ccccc1C(=O)N1CCN(C(=O)[C@H](CCc2ccccc2)NC(=O)[C@H]2O[C@@H](n3cnc4c(N)ncnc43)[C@H](O)[C@@H]2O)CC1 | / | -1 | / | / | / | /
CCOc1ccc(N(C)S(=O)(=O)c2cc(-c3cc(C)no3)ccc2C)cc1 | -3 | 12* | -7 | -10 | 14 | 11*
CN(C)c1ccc(/C=N/NC(=O)c2ccn(C)n2)cc1 | -4 | 6.3* | 4 | 5 | -13 | 4
CCOc1ccc(N(C)S(=O)(=O)c2cc(-c3cc(C)no3)ccc2CC)cc1 | -2 | 15* | 16 | 4 | 119 | 15*
COC(=O)[C@]12C[C@H](CC(=O)NCCC(C)C)C(=O)N(CCC3=CCCCC3)C1=C[C@H](COCc1ccccc1)O[C@@H]2C | / | 1 | / | / | / | /
COc1ccc(/C=C/C(=O)Nc2ccc(C(N)=O)cc2)cc1OC | -5 | 5.0* | / | / | -17 | 5.0*
COc1ccc(/C=C/C2=NNC(=O)CC2)cc1 | -6 | 5.5* | 1 | 6 | 253 | 4.7*
SMILES | MsrA act | MsrA inhibitor | PKA-R1A activ | PKA-R2B act | Mot1-301 SUMO | MsrA conf
Cn1cccc1CC(=O)N/N=C/c1cc([N+](=O)[O-])ccc1Cl | -3 | 1 | 1 | 1 | 239 | /
COC(=O)c1ccccc1NC(=O)C(C)Oc1ccccc1 (stereo not given) | -6 | 2 | 10 | 4 | -4 | /
CN(C)c1ccc(C=NCC2COc3ccccc3O2)cc1 (stereo not given) | -5 | 5.5* | -5 | 1 | -7 | 5.2*
O=C(N/N=C/c1sc(N2CCOCC2)nc1-c1ccccc1)c1ccc(O)cc1 | -5 | 17* | 13 | -6 | 33 | 10*
O=C(CCN1CCN(c2ccccc2F)CC1)c1ccc(Br)cc1 | -8 | / | -2 | -4 | 6 | /
c1ccc(-c2ccccc2C2Cc3nnccc3CN2)cc1 (stereo not given) | / | 0 | / | / | / | /
